The values that follow come from PubChem BioAssay (Tox21).

Inconclusive results are not listed. A number with no mark means an inactive call. Activity calls are given as the source filed them. Unless noted, the call rests on the fitted dose curve; in most records, active means well fitted curve in the direction sought with a large enough effect in the repeat runs; inconclusive means weak or mixed curves; inactive means no such curve, though single readings can be large; an effect the other way counts as inactive or inconclusive.

Assay [1] can be described thus: qHTS assay to identify small molecule antagonists of the thyroid receptor (TR) signaling pathway (AID 743065). Further: nearly all actives have a fitted effect of over 55% in size. Further: potency means the concentration at half of the fitted maximal effect. A digest of the protocol: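 GH3.TRE-Luc rat pituitary cells carrying two TR response elements driving luciferase were plated for 4 h, given compound plus 1 nM T3 (final), and incubated 23.5 h at 37 C. ONE-Glo luminescence measured reporter inhibition; CellTiter-Fluor fluorescence tracked cytotoxicity.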

Assay [2] concerns thyroid hormone receptor (rat, GH3 cells). Kind of assay: qHTS assay to identify small molecule agonists of the thyroid receptor (TR) signaling pathway (AID 743066; calls by dose curve).
Assay [3] has as its target Estrogen receptor (Homo sapiens) (UniProt P03372). Nature of the assay: qHTS assay to identify small molecule agonists of the estrogen receptor alpha (ER-alpha) signaling pathway using the BG1 cell line (AID 743079). Further: nearly all actives have a fitted effect of over 20% in size. To be noted: BG1Luc4E2 cells, ERE-luciferase agonist, 22 h.
A short description of assay [4]: qHTS assay to identify small molecule antagonists of the estrogen receptor alpha (ER-alpha) signaling pathway using the BG1 cell line (AID 743080; calls by dose curve;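 further: BG1 cells stimulated with 17beta-estradiol alongside compound; nearly all actives have a fitted effect of over 25% in size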; further: potency means the concentration at half of the fitted maximal effect). Summed up:
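BG1Luc4E2, endogenous ER-alpha, 4xERE-luc; 5 d charcoal-stripped FBS, phenol red free; 24 h plating; cpd + 17beta-estradiol 21.5 h, 37 C/5% CO2; CellTiter-Fluor viability 30 min, then ONE-Glo luciferase 30 min RT.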
A general note: qHTS replaces the single test concentration by a dilution series.

A short description of assay [5]: qHTS assay to identify small molecule antagonists of the estrogen receptor alpha (ER-alpha) signaling pathway using the BG1 cell line - cell viability counter screen (AID 743081).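 Further: compound given together with 17beta-estradiol as the ER stimulus; nearly all actives have a fitted effect of over 45% in size.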
Assay [6] concerns the target Aromatase (Homo sapiens) (UniProt P11511). Nature of the assay: qHTS assay to identify aromatase inhibitors (AID 743083). Further: nearly all actives have a fitted effect of over 55% in size.
The nature of assay [7]: qHTS assay to identify aromatase inhibitors - cell viability counter screen (AID 743084).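 Further: cells stimulated with testosterone during compound exposure; nearly all actives have a fitted effect of over 55% in size.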
In assay [8] the target is Aryl hydrocarbon receptor (Homo sapiens) (UniProt P35869). Nature of the assay: qHTS assay to identify small molecule that activate the aryl hydrocarbon receptor (AhR) signaling pathway (AID 743085).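 Further: HG2L7.5c1 human HepG2 liver cells with stably integrated DRE-driven firefly reporter; nearly all actives have a fitted effect of over 15% in size.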 Summed up: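 Measured in HG2L7.5c1 cells: CellTiter-Fluor signal (30 min incubation, 37C) for viability, then luciferase luminescence (30 min, room temperature). Compound contact time was 24 h at 37C, following a 5 h pre-incubation.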

Assay [9] in a line: qHTS assay to identify small molecule that activate the aryl hydrocarbon receptor (AhR) signaling pathway - cell viability counter screen (AID 743086).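 Further: HepG2 liver cells carrying the AhR DRE luciferase reporter; nearly all actives have a fitted effect of over 45% in size.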 Summed up: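 HepG2-AhR-luc (HG2L7.5c1) cells, 4000/well, were preincubated 5 h at 37C, exposed to compound in qHTS format for 24 hr at 37C, then given CellTiter-Fluor for 30 min; viability was read as fluorescence in the reporter wells.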

Assay [10] concerns the target Peroxisome proliferator-activated receptor gamma (Homo sapiens) (UniProt P37231). Nature of the assay: qHTS assay to identify small molecule agonists of the peroxisome proliferator-activated receptor gamma (PPARg) signaling pathway (AID 743094; active means well fitted activation curve with a large enough effect in the signal ratio in the repeat runs, not every such curve was filed as active; the % refers to the signal ratio). Summed up: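 Cells from the PPARg UAS-bla HEK293H line are plated and incubated 5 h at 37C. Compounds in DMSO are pinned in and left 17 h at 37C. LiveBLAzer B/G substrate is then added for 1 h at room temperature before fluorescence is measured.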

Assay [11] shares this target. Kind of assay: qHTS assay to identify small molecule antagonists of the peroxisome proliferator-activated receptor gamma (PPARg) signaling pathway (AID 743191; calls by dose curve; further: nearly all actives have a fitted effect of over 30% in size; further: potency means the concentration at half of the fitted maximal effect). Summed up:
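GeneBLAzer PPARg UAS-bla HEK293H cells carrying a UAS-driven beta-lactamase reporter were plated at 3000 cells/well, preincubated 5 h at 37C, then given compound for 17 h at 37C; LiveBLAzer B/G FRET substrate was read after 1 h at room temperature.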

Assay [12] is described as follows: qHTS assay to identify small molecule antagonists of the peroxisome proliferator-activated receptor gamma (PPARg) signaling pathway - cell viability counter screen (AID 743194). Further: nearly all actives have a fitted effect of over 55% in size. To be noted: Potency: co-treated with 50 nM rosiglitazone. Summed up:
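PPARg-UAS-bla HEK293H cells were plated, rested 5 h at 37 C, then treated with compounds plus rosiglitazone (50 nM final) for 17 h at 37 C; viability was then read by CellTiter-Glo luminescence after 30 min at room temperature.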

A short description of assay [13]: qHTS assay for small molecule agonists of the antioxidant response element (ARE) signaling pathway - cell viability counter screen (AID 743203; calls by dose curve; further: nearly all actives have a fitted effect of over 55% in size). A digest of the protocol: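 Cytotoxicity was tested in parallel with the ARE reporter screen. ARE-bla HepG2 cells were exposed to compounds for 16 hrs, and viability was taken from CellTiter-Glo luminescence.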
The nature of assay [14]: qHTS assay for small molecule activators of the heat shock response signaling pathway - cell viability counter screen (AID 743209). Further: nearly all actives have a fitted effect of over 50% in size. A digest of the protocol: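 Cytotoxicity counter screen run in parallel with the HSE beta-lactamase reporter, using the same wells. HeLa HSE-bla cells received compound for 5 h at 37 C; ATP-based CellTiter-Glo luminescence was measured after 30 min at room temperature.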

Assay [15] is described as follows: qHTS assay to identify small molecule agonists of the peroxisome proliferator-activated receptor delta (PPARd) signaling pathway - cell viability counter screen (AID 743211). Further: nearly all actives have a fitted effect of over 55% in size. Summed up: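 Following 5 h plating at 37 C and 5% CO2, PPARd UAS-bla HEK293H cells took up test compounds for 17 h. Viability was quantified by luminescence 30 min after CellTiter-Glo addition at room temperature.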

Assay [16] has as its target Estrogen receptor (Homo sapiens) (UniProt P03372). Nature of the assay: qHTS assay to identify small molecule agonists of the estrogen receptor alpha (ER-alpha) signaling pathway (AID 743075; calls by dose curve).
Assay [17] can be described thus: qHTS assay to identify small molecule antagonists of the estrogen receptor alpha (ER-alpha) signaling pathway - cell viability counter screen (AID 743074; calls by dose curve; further: nearly all actives have a fitted effect of over 45% in size).
Assay [18] in a line: qHTS assay for small molecule activators of the heat shock response signaling pathway (AID 743210; active means well fitted activation curve with a large enough effect in the signal ratio in the repeat runs, with a control signal flat, not every such curve was filed as active; the % refers to the signal ratio;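 further: HeLa cells with beta-lactamase reporter driven by heat shock elements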). Summed up: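 Activation of heat shock element-controlled beta-lactamase expression is measured in HeLa cells by LiveBLAzer FRET fluorescence, with compound exposure lasting 5 h at 37 C and substrate loading 2.5 h at room temperature.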
Assay [19] is described as follows: qHTS assay for small molecule agonists of the antioxidant response element (ARE) signaling pathway (AID 743202; active means well fitted activation curve with a large enough effect in the signal ratio in the repeat runs, not every such curve was filed as active; the % refers to the signal ratio). A digest of the protocol:
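Steps: seed ARE-bla HepG2 cells (2,000/well); incubate 5 h at 37 C; add compounds by pin tool; incubate 16 h at 37 C; add FRET substrate; read fluorescence after 2 h at RT.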

The target in assay [20] is Estrogen receptor (Homo sapiens) (UniProt P03372). Kind of assay: qHTS assay to identify small molecule antagonists of the estrogen receptor alpha (ER-alpha) signaling pathway (AID 743069; active means well fitted curve in the direction sought with a large enough effect in the signal ratio in the repeat runs, not every such curve was filed as active; the % refers to the signal ratio). Summed up: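 Screening used a UAS-driven beta-lactamase reporter integrated into HEK293 cells expressing ER-alpha, stimulated with 17beta-estradiol alongside test compounds over 18 hr at 37C; signal came from LiveBLAzer B/G FRET fluorescence.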
On the % scale 0 is the no-effect control and ±100 the full control effect.

Sequence of Aryl hydrocarbon receptor (Homo sapiens) (P35869 whole entry, looked up): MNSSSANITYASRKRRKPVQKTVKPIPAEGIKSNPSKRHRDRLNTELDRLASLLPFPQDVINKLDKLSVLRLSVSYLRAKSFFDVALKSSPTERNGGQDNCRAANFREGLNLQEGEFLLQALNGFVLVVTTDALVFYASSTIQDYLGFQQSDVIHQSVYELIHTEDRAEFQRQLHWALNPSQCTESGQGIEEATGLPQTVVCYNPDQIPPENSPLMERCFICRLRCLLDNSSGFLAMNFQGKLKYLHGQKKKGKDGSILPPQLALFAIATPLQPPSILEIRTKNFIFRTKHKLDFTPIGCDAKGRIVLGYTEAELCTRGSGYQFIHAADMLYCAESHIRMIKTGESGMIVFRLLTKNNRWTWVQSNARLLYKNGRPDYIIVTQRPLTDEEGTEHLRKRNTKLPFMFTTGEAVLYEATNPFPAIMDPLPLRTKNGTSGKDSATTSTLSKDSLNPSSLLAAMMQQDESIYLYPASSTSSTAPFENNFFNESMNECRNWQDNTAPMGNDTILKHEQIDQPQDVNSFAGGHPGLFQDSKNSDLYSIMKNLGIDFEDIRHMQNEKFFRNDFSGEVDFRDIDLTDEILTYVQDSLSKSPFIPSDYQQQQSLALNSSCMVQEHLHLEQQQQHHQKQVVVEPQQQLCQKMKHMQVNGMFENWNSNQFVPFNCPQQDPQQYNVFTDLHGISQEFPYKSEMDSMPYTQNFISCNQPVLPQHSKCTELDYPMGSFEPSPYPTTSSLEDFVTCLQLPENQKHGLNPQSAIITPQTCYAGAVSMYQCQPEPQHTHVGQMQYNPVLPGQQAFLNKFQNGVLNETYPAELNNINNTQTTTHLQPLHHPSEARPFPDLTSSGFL
Sequence of Peroxisome proliferator-activated receptor gamma (Homo sapiens) (P37231 whole entry, looked up): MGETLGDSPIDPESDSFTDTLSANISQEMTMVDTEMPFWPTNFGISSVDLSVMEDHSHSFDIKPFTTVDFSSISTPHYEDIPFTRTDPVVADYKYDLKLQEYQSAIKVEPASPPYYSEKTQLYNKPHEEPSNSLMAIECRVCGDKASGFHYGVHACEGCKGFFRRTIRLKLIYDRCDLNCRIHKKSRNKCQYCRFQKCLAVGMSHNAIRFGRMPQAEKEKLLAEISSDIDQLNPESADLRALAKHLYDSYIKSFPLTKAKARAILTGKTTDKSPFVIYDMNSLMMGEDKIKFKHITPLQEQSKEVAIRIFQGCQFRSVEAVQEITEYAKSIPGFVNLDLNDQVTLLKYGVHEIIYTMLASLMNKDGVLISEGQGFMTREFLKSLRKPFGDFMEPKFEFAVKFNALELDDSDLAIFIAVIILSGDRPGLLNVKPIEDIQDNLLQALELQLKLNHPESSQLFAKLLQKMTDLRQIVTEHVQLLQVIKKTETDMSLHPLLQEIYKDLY
Sequence of Aromatase (Homo sapiens) (P11511 whole entry, looked up): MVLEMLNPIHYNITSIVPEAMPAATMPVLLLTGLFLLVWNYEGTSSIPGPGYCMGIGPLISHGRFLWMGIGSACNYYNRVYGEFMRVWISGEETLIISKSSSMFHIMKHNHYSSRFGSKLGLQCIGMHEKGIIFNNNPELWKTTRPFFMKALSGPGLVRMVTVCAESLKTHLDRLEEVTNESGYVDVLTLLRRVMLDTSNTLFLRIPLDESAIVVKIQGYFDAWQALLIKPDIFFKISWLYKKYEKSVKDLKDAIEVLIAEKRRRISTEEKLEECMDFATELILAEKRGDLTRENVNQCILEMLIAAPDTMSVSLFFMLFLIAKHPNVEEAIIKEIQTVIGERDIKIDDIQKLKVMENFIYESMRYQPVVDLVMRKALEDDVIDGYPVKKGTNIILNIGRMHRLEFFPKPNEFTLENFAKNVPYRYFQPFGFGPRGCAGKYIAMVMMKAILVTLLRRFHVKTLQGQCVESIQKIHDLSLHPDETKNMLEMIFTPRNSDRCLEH
Sequence of Estrogen receptor (Homo sapiens) (P03372 whole entry, looked up): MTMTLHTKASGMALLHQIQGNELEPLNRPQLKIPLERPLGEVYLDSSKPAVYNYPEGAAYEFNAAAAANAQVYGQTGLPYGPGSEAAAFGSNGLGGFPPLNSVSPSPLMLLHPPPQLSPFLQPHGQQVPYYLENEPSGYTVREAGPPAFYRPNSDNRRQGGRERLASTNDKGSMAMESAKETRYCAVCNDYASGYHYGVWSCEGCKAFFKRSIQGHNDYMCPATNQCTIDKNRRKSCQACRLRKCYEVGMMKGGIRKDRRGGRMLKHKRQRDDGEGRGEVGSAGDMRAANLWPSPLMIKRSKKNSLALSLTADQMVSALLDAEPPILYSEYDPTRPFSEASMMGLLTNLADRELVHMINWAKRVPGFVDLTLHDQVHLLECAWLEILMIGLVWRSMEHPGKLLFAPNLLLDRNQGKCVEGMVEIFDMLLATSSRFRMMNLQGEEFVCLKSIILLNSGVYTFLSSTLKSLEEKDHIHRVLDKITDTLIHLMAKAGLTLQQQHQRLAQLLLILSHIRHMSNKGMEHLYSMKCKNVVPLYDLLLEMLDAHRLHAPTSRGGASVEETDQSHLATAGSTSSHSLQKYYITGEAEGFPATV

`Cc1cc(C)c(C(=O)P(=O)(C(=O)c2c(C)cc(C)cc2C)c2ccccc2)c(C)c1`: the Potency result in [1], in [2], in assay [4], in [5], in assay [6] and in assay [7] was “inactive” throughout. For the same compound, the Potency result in [8], in [11], in [12], in [13], in assay [14] and in assay [15] was “inactive” each time. In addition, the activation in assay [3] (at 70.3 µM (top of the series)) is 37.1%. Moreover, the result in [9] and in assay [10] was inactive.
In the case of `C(CCOCC1CO1)COCC1CO1` (stereo not drawn), the Potency in assay [1] is 42.6 µM (active). Also, the Potency entry in assay [2], in assay [16], in [4], in [5], in assay [6] and in assay [7] was “inactive” each time. Moreover, the Potency result in assay [8], in assay [13] and in assay [15] was “inactive” each time. Besides, the activation in [3] (at 70.3 µM (top of the series)) is 0.112%. Also, the call in assay [9] was inactive.
As for `C[C@]1(O)CC[C@H]2[C@@H]3CCC4=CC(=O)CC[C@]4(C)[C@@]3(F)[C@@H](O)C[C@@]21C`, the compound was classed as inactive in assay [17], in assay [9], in assay [10] and in [18]. In addition, the Potency result in [5], in assay [6], in [7], in [8], in assay [11] and in assay [13] was “inactive” throughout. Further, the Potency entry in [14] and in assay [15] was “inactive” each time.
Take `CCC(=O)C(CCN(C)C)(c1ccccc1)c1ccccc1`: the Potency result in assay [11], in assay [12], in [19], in [13], in assay [14] and in assay [15] was “inactive” each time. The result in [18] was inactive.
Consider `Clc1ccccc1N1CCNCC1`, for which the Potency result in assay [11], in assay [12], in assay [14] and in [15] was “inactive” each time.
Regarding `CCc1cc2c(s1)-n1c(C)nnc1CN=C2c1ccccc1Cl`, the Potency entry in assay [2], in assay [16], in [6], in assay [7], in assay [8] and in [12] was “inactive” throughout. In addition, the Potency entry in assay [19], in assay [13], in [14] and in assay [15] was “inactive” each time. For the same compound, the compound was classed as inactive in [17], in assay [9] and in assay [10]. The Potency in assay [4] is 11.9 µM (active).
For `COc1cccc(C(=O)NN(C(=O)c2cc(C)cc(C)c2)C(C)(C)C)c1C`, the Potency result in assay [2], in assay [6], in [11], in assay [12], in [13] and in assay [15] was “inactive” throughout. Further, the compound was classed as inactive in [17] and in assay [18].
With `CC(C)CC(N(C)C)C1(c2ccc(Cl)cc2)CCC1` (stereo not drawn), the Potency entry in [2], in assay [5], in assay [6], in [7], in assay [8] and in assay [12] was “inactive” each time. In addition, the Potency result in assay [19], in assay [13], in assay [14] and in assay [15] was “inactive” throughout. The call in assay [17] and in assay [9] was inactive.
For the compound `CC(C)CC#N`, the Potency entry in [20], in assay [16], in assay [5], in assay [6], in assay [7] and in [8] was “inactive” in each case. Moreover, the Potency entry in assay [11], in assay [12], in assay [19], in assay [13] and in assay [15] was “inactive” each time. Further, the result in assay [17], in [9], in assay [10] and in assay [18] was inactive. Besides, the activation in assay [3] (at 95 µM (top of the series)) is 6.55%.
On to `O=C(Oc1ccc(Br)cc1)N1CCN2CCC1CC2`, for which the Potency entry in assay [2], in assay [20], in [16], in assay [5], in [6] and in assay [7] was “inactive” throughout. For the same compound, the Potency result in assay [8], in assay [11], in assay [12], in assay [13], in [14] and in assay [15] was “inactive” in each case. The call in [17], in assay [9] and in assay [10] was inactive. In addition, in assay [3] (at 70.3 µM (top of the series)), the activation is 1.03%.
Regarding `CCOC(=O)C(c1c(O)c2ccccc2oc1=O)c1c(O)c2ccccc2oc1=O`, the Potency in assay [11] is 7.5 µM (active). Also, the Potency result in assay [13], in assay [14] and in assay [15] was “inactive” in each case. Also, in [18], the compound was called inactive.
Turning to `CCOC(=O)C1(c2ccccc2)CCN(CCc2ccc(N)cc2)CC1`, the Potency entry in [12], in [19], in [13], in assay [14] and in [15] was “inactive” in each case. Moreover, the result in [18] was inactive.
In the case of `CC1COC2(c3ccccc3Cl)c3cc(Cl)ccc3NC(=O)CN12` (stereo not drawn), the Potency entry in assay [11], in assay [12], in assay [13], in [14] and in assay [15] was “inactive” in each case. For the same compound, the outcome in assay [18] was inactive.
